Sampled rows, rich in hits. Any-hit rate of the full collection: about 4.5%.
GDH-TPI counter-1 – GDH-TPI coupling enzyme inhibitors, primary screen, artefact control for M. tuberculosis FBA inhibitor project, biochemical, absorbance, full deck; GDH-TPI coupled enzyme counterscreen, NADH absorbance; inhibition, % at 4.8 µM; hit rate 1.2% among 360,000; AID 588335, 2011; in the data active means inhibition above about 30%;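 further: 0% = DMSO wells and 100% = wells lacking the enzyme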
Mtb FBA inh – Mtb FBA enzyme inhibitors, primary screen, biochemical, fluorescence, strain H37Rv; Fructose-bisphosphate aldolase (Mycobacterium tuberculosis (strain ATCC 25618 / H37Rv)), …; purified M. tuberculosis FBA, fluorescence read-out; inhibition, % at 1 µM; hit rate 2.3% among 360,000; AID 588726, 2011;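 further: 0% = vehicle and 100% = reference inhibitor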
Target sequence (P9WQA3 whole entry, looked up): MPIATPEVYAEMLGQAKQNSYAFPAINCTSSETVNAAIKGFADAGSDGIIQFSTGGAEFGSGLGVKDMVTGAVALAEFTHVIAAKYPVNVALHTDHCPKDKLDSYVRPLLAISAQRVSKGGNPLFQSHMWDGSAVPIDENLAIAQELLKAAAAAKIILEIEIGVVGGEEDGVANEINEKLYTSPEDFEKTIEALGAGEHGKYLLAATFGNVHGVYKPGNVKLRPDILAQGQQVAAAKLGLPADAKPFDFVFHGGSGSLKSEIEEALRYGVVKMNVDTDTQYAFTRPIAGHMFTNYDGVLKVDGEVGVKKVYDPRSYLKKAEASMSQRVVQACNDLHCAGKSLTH
PrP UTR inh – inhibition of PrP 5' UTR reporter expression; hit rate 0.35% among 340,000; cell-based PrP 5' UTR mRNA reporter, plate reader; AID 488862, 2010; inhibition, % (concentration not given with the values); in the data active means inhibition above about 52%; further: 0 = median of the neutral control wells
PfHsp40 rescue – rescue of yeast from PfHsp40 toxicity, primary screen, S. cerevisiae, ATP luminescence; S. cerevisiae expressing PfHsp40, growth rescue; growth rescue, % at 12.5 µM; hit rate 0.68% among 340,000; in the data active means growth rescue above about 28%, passing the limit was not always enough; inconclusive means no clear call, values can overlap the other calls;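 further: yeast W303a lacking pdr1 and pdr3 grown in galactose medium; growth measured after three days at 30 °C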
PrPC surface inh – inhibitors of human cell surface prion protein PrPC, primary screen, cell-based, TR-FRET. Major prion protein (Homo sapiens), P04156. TR-FRET read-out. inhibition, % at 13.8 µM. hit rate 0.43% among 370,000. AID 720596, 2013; in the data active means inhibition above about 24%; further: 0% = median of the test wells and 100% = reference compound wells
BJeLR lethal – MLPCN primary cell-based screen for lethality selective to Ras in HRASV12 cells; BJeLR (HRASV12) viability, CellTiter-Glo ATP luminescence, 48 h; inhibition, % (concentration not given with the values); hit rate 0.17% among 300,000; in the data active means inhibition above about 50%; inconclusive means no clear call, values can overlap the other calls
Mtb FBA confirm – M. tuberculosis aldolase blockers, biochemical, fluorescence, strain H37Rv, confirmation | purified M. tuberculosis FBA, fluorescence read-out | shares compounds with Mtb FBA inh | AID 651616, 2012 | hit rate 78% among 5,600 | inhibition, % at 1 µM;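 further: 0% = vehicle wells and 100% = reference inhibitor wells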
GDH-TPI counter-2 – GDH-TPI coupling enzyme inhibitors, artefact control for M. tuberculosis FBA inhibitor project, biochemical, fluorescence, high throughput. shares compounds with Mtb FBA inh. GDH-TPI coupled enzyme counterscreen. inhibition, % at 1 µM. hit rate 81% among 5,600. AID 652141, 2013; in the data active means inhibition above about 10%
* marks the source's active call; other numbers are inactive results; ? = inconclusive; . = no result shown; + = active, no number. Unless noted, no stated cut-off is given here; in the data, active means inhibition above about 27%; inactive means the rest.

SMILES	GDH-TPI counter-1	Mtb FBA inh	PrP UTR inh	PfHsp40 rescue	PrPC surface inh	BJeLR lethal	Mtb FBA confirm	GDH-TPI counter-2
COc1ccc2c(c1)OC[C@H]1[C@H]2N2C(=O)c3ccc(F)cc3NC(=O)[C@@]2(C)[C@H]1c1ccccc1	10.3	4.5	-6.2	3.1	6.8	.	.	.
c1ccc(Nc2cccc3c(Nc4ccccc4)cccc23)cc1	11.3	28.0*	-2.8	-1.4	5.8	3.2	35.7*	34.4*
O=S1(=O)c2ccc(Br)cc2OC[C@@H](c2ccccc2)N1Cc1cn(Cc2ccccc2)nn1	.	.	.	.	8.1	.	.	.
N=c1c(C(=O)NC2CCCCC2)cc2c(=O)n3ccccc3nc2n1Cc1cccnc1	8.6	106.9*	-3.5	-0.5	-20.8	-4.6	+	+
Cc1ccc(C(=O)NC2CCCCN(Cc3cccc(Cl)c3)C2=O)c(C)c1 (stereo not given)	.	.	.	.	5.9	.	.	.
CC1(c2ccccc2)NC(=O)N(CC(=O)Nc2ccc3c(c2)OCO3)C1=O (stereo not given)	5.6	4.9	-13.0	1.1	6.5	1.9	.	.
O=C(Nc1ccc2c(c1)C(=O)NC2=O)c1ccccc1	-3.3	40.7*	-15.1	0.6	5.0	-5.4	197.9*	122.9*
CCCOc1ccc(CNC(=O)c2ccc3c(c2)N(CC)CCS3)cc1	1.0	74.9*	-16.0	-1.6	7.8	1.6	156.7*	99.5*
COc1ccc(OC)c(/C=N/NC(=O)CN2CCSCC2)c1	15.5	85.4*	-12.4	-0.9	5.5	11.3	76.9*	66.4*
Cc1c(OC(C)C(=O)NCc2ccccn2)ccc2c3c(c(=O)oc12)CCCC3 (stereo not given)	3.1	68.4*	-17.3	1.8	3.0	-2.5	2.5	1.5
Cc1[nH]nc(SCC(=O)N2CCCCC2)c1[N+](=O)[O-]	15.2	0.9	-29.7	1.3	-4.0	-9.1	.	.
CCCCOC(=O)Nc1ccc2c(C)cc(=O)oc2c1	16.5	83.8*	-69.7	-0.9	2.0	1.1	6.8	2.4
Cc1[nH]n2c(=O)cc(C(C)(C)C)nc2c1-c1ccccc1	15.1	50.5*	23.2	0.3	9.1	6.3	3.0	-1.2
C=CCNC(=O)/C(C#N)=C/c1c(N2CCN(c3ccc(OC)cc3)CC2)nc2c(C)cccn2c1=O	15.0	45.9*	-13.5	1.3	-9.7	-3.4	173.8*	157.9*
C[C@H](O)[C@@H]1C(=O)N2CCc3c([nH]c4ccccc34)[C@@H]2C[C@@H]1N(C)C(=O)c1ccco1	.	67.2*	.	.	-10.2	.	144.4*	132.4*
CC(=O)c1cccc(NC(=O)/C(=C/c2ccco2)NC(=O)c2ccco2)c1	19.5	-2.4	-22.6	0.6	-0.3	-5.4	.	.
CCCCc1cc(=O)oc2cc(C)cc(OCC(=O)NCc3cccnc3)c12	10.9	45.9*	-23.1	-0.4	0.2	-3.3	18.8	13.0*
COc1cc(C(=O)NCCNc2nc3c(C)cccc3cc2C#N)cc(OC)c1OC	-1.3	1.2	.	.	-8.2	.	.	.
Cc1cccc(-c2nnc(NC(=O)c3cccs3)s2)c1	10.1	-0.7	-42.8	1.7	-5.8	-3.0	.	.
COc1cc(C2C(C(=O)c3ccc(C)o3)=C(O)C(=O)N2Cc2ccccc2)ccc1O (stereo not given)	6.7	-1.0	-10.3	-1.2	-0.7	0.0	.	.
C=CCN=C1NC(c2ccc(Cl)cc2)C(C(=O)OC)=C(C)N1Cc1cccc(C(F)(F)F)c1 (stereo not given)	.	.	.	.	-22.9	.	.	.
COc1ccc(-c2c(C)oc3c(CN4CCN(CCO)CC4)c(O)ccc3c2=O)cc1OC	12.4	30.7*	-21.8	-0.3	3.5	-2.2	63.6*	57.5*
COc1cccc(-c2nnc(N)o2)c1	4.6	10.3	-3.8	1.4	8.9	2.4	.	.
CC(=O)Nc1ccc(NC(=S)NC(=O)/C=C/c2ccco2)cc1	6.4	1.9	-8.6	0.9	-19.7	-16.7	.	.
O=C(NCCc1nc2ccccc2n1C/C=C/c1ccccc1)C1CCCCC1	.	.	.	.	3.8	.	.	.
SMILES	GDH-TPI counter-1	Mtb FBA inh	PrP UTR inh	PfHsp40 rescue	PrPC surface inh	BJeLR lethal	Mtb FBA confirm	GDH-TPI counter-2
C[C@@]12C(=O)Nc3cc(F)c(F)cc3C(=O)N1[C@H]1c3ccccc3OC[C@@H]1[C@@H]2c1ccccc1	-4.4	-0.3	-4.0	12.0	15.9	.	.	.
Cc1cc2c([nH]c3ccccc32)c(C)n1	-0.4	95.5*	-13.5	0.0	0.6	-3.5	1.7	-7.0
COc1cc(C(=O)NCCNc2nc3ccc(C)cc3cc2C#N)cc(OC)c1OC	4.6	39.0*	-7.8	1.1	-3.1	-12.3	94.2*	79.6*
O=S(=O)(O)c1cccc2cccc(Nc3ccccc3)c12	30.9*	95.4*	-15.0	7.0	10.9	-6.0	+	+
CCCC(=O)Nc1ccc2oc(-c3cncc(Br)c3)nc2c1	0.0	40.3*	.	-0.4	2.7	9.8	172.0*	132.3*
CCCCSc1ccc2nc(-c3ccc(C#N)cc3)cn2c1	26.4	9.8	-64.6	3.0	12.4	-6.9	.	.
COc1ccc(CN2CCC(=O)N(CCO)CC2)cc1OC	9.2	0.9	-25.5	-1.1	-5.9	0.7	.	.
CC(NC(=O)c1cc(COc2c(F)cccc2F)on1)c1cnn(-c2ccccc2)c1 (stereo not given)	4.5	0.5	-47.9	1.1	8.8	3.4	.	.
CCOC(=O)c1cn(CC)c2ccc(Br)cc2c1=O	14.8	0.5	-13.4	0.3	2.1	1.7	.	.
CCCc1cc(=O)oc2cc(C)cc(OCC(=O)Nc3ccccn3)c12	3.5	22.8	-18.9	0.1	2.6	-0.1	.	.
O=C(CCS(=O)(=O)c1ccc(Br)cc1)N1CCN(c2ccccc2)CC1	5.9	73.2*	-5.7	-0.8	3.2	.	68.8*	62.4*
CCOC(=O)C(O)C1CCc2c([nH]c3ccc(C)cc23)C1=O (stereo not given)	7.7	6.9	-22.7	-0.3	-7.8	-2.5	.	.
CC(=O)OC1CCC2(C)C(COc3ccc4ccc(=O)oc4c3)C(C)(O)CCC2C1(C)C (stereo not given)	21.6	78.6*	-0.5	1.8	15.9	2.5	42.0*	38.4*
CCN1CCN(C(=O)c2ccc3nc(-c4ccccc4)c(-c4ccccc4)nc3c2)CC1	24.6	44.1*	-18.5	3.4	-8.4	3.2	128.8*	91.0*
Cc1oc2c(CN3CCCC3)c(O)ccc2c(=O)c1-c1ccc(Br)cc1	7.0	89.0*	-3.4	0.5	1.6	-8.5	+	+
